Measurements reported in PubChem BioAssay (EPA / NIEHS).
Results filed as inconclusive are left out. The source made the active and inactive calls. How the source made its calls, unless noted: active means hit-call score of the fitted dose curve at least 0.9, where 1 is the maximum; inactive means score below 0.9.

Experiments:
[1] = ACEA_ER_80hr: ACEA Biosciences xCELLigence Real-Time Cell Analysis on Estrogen Receptor Agonism for Proliferation (AID 2282667; active means hit-call score of the fitted dose curve at least 0.9, where 1 is the maximum); conditions: T47D proliferation, impedance (xCELLigence), 80 h
Outline: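 Real-time electrical impedance tracked growth of the human breast line T47D, with the 80 h post-dosing value used. Dosing spanned eight 1:4 steps down from a 100 uM final top concentration, run in duplicate.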

[2] = APR_HepG2_CellCycleArrest_24hr: Apredica 24-hour HepG2 Assay for Cell Cycle Arrest (AID 2282905); conditions: imaging, actives raise or lower the signal;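 further: cell cycle arrest scored as ratio of 2N to 4N nuclear DNA content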
Outline: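 HepG2, 24 hr dosing, 10-pt 0.39–200 uM in duplicate, 0.5% DMSO. Fixed 3.7% formaldehyde, permeabilized 0.5% Triton X-100, Hoechst 33342 2 ug/mL. Imaged 20x; nuclear DNA content quantified; bidirectional fit vs DMSO.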

[3] = APR_HepG2_NuclearSize_24hr: Apredica 24-hour HepG2 Assay for Nuclear Size (AID 2282907); conditions: high-content imaging, actives raise or lower the signal
Outline: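 HepG2, 24 hr dosing, 10-pt 0.39–200 uM, duplicates, 0.5% DMSO final; 3.7% formaldehyde fix, 0.5% Triton X-100; Hoechst 33342 nuclear stain; ArrayScan HCS, Cell Cycle analysis → nuclear size; bidirectional fit vs DMSO.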

[4] = APR_HepG2_CellLoss_24hr: Apredica 24-hour HepG2 Assay for Cell Loss (AID 2282908); conditions: high-content imaging
Outline: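 10-pt dose, 0.39–200 uM, n=2/plate; DMSO 0.5% v/v final as negative control. Fix 3.7% formaldehyde 30 min RT, permeabilize 0.5% Triton X-100, stain Hoechst 33342 2 ug/mL, image 20x. Nuclear count, bidirectional fit vs DMSO.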

[5] = APR_HepG2_MicrotubuleCSK_24hr: Apredica 24-hour HepG2 Assay for Microtubule CSK Stabilty (AID 2282909); conditions: HepG2 microtubule cytoskeleton imaging, actives raise or lower the signal
Outline: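 Human liver HepG2, 24 h dosing, 0.39–200 uM ×10 conc, dup, 0.5% DMSO. 3.7% formaldehyde fix, 0.5% Triton perm, anti-alpha-tubulin (1:200)/Cy5 secondary + Hoechst. HCS imaging, 6 fields/well; gain/loss fit vs DMSO.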

[6] = APR_HepG2_MitoticArrest_24hr: Apredica 24-hour HepG2 Assay for Mitotic Arrest (AID 2282910); conditions: high-content imaging, actives raise or lower the signal
Outline: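 HepG2 cells, 24 h exposure at 0.39-200 uM (10 concentrations, duplicate, 0.5% DMSO). Fixed, stained for phospho-histone H3 with Hoechst; imaged by high-content microscopy, bidirectional fit versus DMSO.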

[7] = APR_HepG2_MitoMass_24hr: Apredica 24-hour HepG2 Assay for Mitochondrial Mass (AID 2282912); conditions: high-content imaging, actives raise or lower the signal
Outline: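 Mitochondrial mass is read as MitoTracker Red fluorescence intensity from automated imaging, with bidirectional curve fitting relative to DMSO. HepG2 cells received compound (0.39–200 uM, 0.5% DMSO final) for 24 hr and were dye-loaded (250 nM, 30 min) before formaldehyde fixation.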

[8] = APR_HepG2_CellCycleArrest_72hr: Apredica 72-hour HepG2 Assay for Cell Cycle Arrest (AID 2282914); conditions: high-content imaging, actives raise or lower the signal
Outline: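 Read-out is Hoechst-stained nuclear DNA content measured by automated fluorescence imaging (20x, six images per well), fitted in both directions relative to DMSO. Human HepG2 liver cells received 0.39–200 uM compound for 72 hr at 0.5% v/v DMSO.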

[9] = APR_HepG2_CellLoss_72hr: Apredica 72-hour HepG2 Assay for Cell Loss (AID 2282915); conditions: high-content imaging
Outline: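 HepG2 cells exposed 72 h to compound at 0.39–200 uM (10 concentrations, duplicate) in 0.5% DMSO. Fixed with 3.7% formaldehyde and Hoechst 33342-stained. Imaged at 20x; nuclear count gives cell number, fitted bidirectionally versus DMSO.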

[10] = APR_HepG2_P-H2AX_72hr: Apredica 72-hour HepG2 Assay for H2AX Phosphorylation (AID 2282916); conditions: imaging, actives raise or lower the signal;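 further: phospho-histone H2A.x immunostain intensity per cell marking DNA damage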
Outline: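 HepG2; cpd 0.39–200 uM ×10 conc, duplicates; 0.5% DMSO; 72 hr. Fix 3.7% formaldehyde 30 min RT, 0.5% Triton X-100 10 min. Anti-phospho-H2A.x 1:200 + Hoechst 2 ug/mL, 60 min RT; ArrayScan imaging.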

[11] = APR_HepG2_MitoMembPot_72hr: Apredica 72-hour HepG2 Assay for Mitochondrial Membrane Potential (AID 2282917); conditions: imaging, actives raise or lower the signal
Outline: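 HepG2 cells dosed 72 hr with compound at 0.39–200 uM in duplicate, 0.5% v/v DMSO final. Mitochondria stained with 250 nM MitoTracker Red CMXRos for 30 min before formaldehyde fixation, imaged by high-content fluorescence; bidirectional fit versus DMSO.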

[12] = APR_HepG2_MitoticArrest_72hr: Apredica 72-hour HepG2 Assay for Mitotic Arrest (AID 2282918); conditions: high-content imaging, actives raise or lower the signal
Outline: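 Read-out is phospho-histone H3 immunofluorescence with Hoechst nuclear segmentation, imaged at 20x. Human HepG2 liver cells received ten concentrations (0.39–200 uM, final DMSO 0.5% v/v) for 72 hr before fixation. Gain or loss of signal was fitted relative to DMSO.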

[13] = APR_HepG2_StressKinase_72hr: Apredica 72-hour HepG2 Assay for Stress Kinase (AID 2282921); conditions: HepG2 stress kinase (phospho-c-Jun) imaging, actives raise or lower the signal
Outline: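 Dose 0.39–200 uM (10 pts, duplicate), 0.5% DMSO; 72 h; fix 3.7% formaldehyde 30 min RT; Triton permeabilize; anti-phospho-c-Jun/Cy3 + Hoechst 60 min RT; image 20x; fit gain/loss vs DMSO.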

[14] = APR_HepG2_StressKinase_24hr: Apredica 24-hour HepG2 Assay for Stress Kinase (AID 2282922); conditions: HepG2 stress kinase (phospho-c-Jun) imaging, actives raise or lower the signal
Outline: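 HepG2 cells exposed 24 h to 0.39–200 uM compound in duplicate (0.5% v/v DMSO final). Cells fixed in 3.7% formaldehyde, permeabilized and immunostained for phospho-c-Jun; read by high-content fluorescence imaging, fitted bidirectionally against DMSO.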

[15] = APR_HepG2_p53Act_72hr: Apredica 72-hour HepG2 Assay for p53 Activation (AID 2282923); conditions: high-content imaging, actives raise or lower the signal;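 further: average cellular p53 protein immunofluorescence intensity in HepG2 cells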
Outline: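 10-pt conc. 0.39–200 uM, duplicate, 0.5% DMSO; 72 hr exposure; 3.7% formaldehyde fix, 0.5% Triton perm; sheep anti-p53/Cy5 + Hoechst; ArrayScan 20x, 6 images/well; gain/loss fit vs DMSO.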

[16] = APR_HepG2_MitoMass_72hr: Apredica 72-hour HepG2 Assay for Mitochondrial Mass (AID 2282924); conditions: high-content imaging, actives raise or lower the signal;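 further: MitoTracker Red CMXRos stain intensity per cell imaged as mitochondrial mass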
Outline: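 HepG2 cells dosed 72 hr at 0.39–200 uM (0.5% DMSO), in duplicate. MitoTracker Red CMXRos 250 nM loaded 30 min before formaldehyde fixation; high-content fluorescence imaging, bidirectional fit versus DMSO.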

[17] = APR_HepG2_NuclearSize_72hr: Apredica 72-hour HepG2 Assay for Nuclear Size (AID 2282925); conditions: high-content imaging, actives raise or lower the signal
Outline: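 HepG2 cells dosed 72 h at 0.39–200 uM (10 concentrations, duplicate) in 0.5% v/v DMSO final. Fixed, Hoechst 33342-stained nuclei imaged; nuclear diameter measured by automated image analysis. Bidirectional fit versus DMSO.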

[18] = ATG_CRE_CIS: Attagene CIS-FACTORIAL HepG2 Assay for human cAMP Responsive Element (CRE) binding protein 3 (AID 2282926); conditions: HepG2 CRE cis-reporter, Attagene multiplexed mRNA; actives raise or lower the signal
Outline: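 Human liver HepG2, transient MRTU transfection, 24 h compound exposure. Total RNA → oligo(dT) RT → PCR → 6-FAM primer extension → HpaI cut → CE. Activity called both directions vs DMSO.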

[19] = APR_HepG2_MitoMembPot_24hr: Apredica 24-hour HepG2 Assay for Mitochondrial Membrane Potential (AID 2282911); conditions: imaging, actives raise or lower the signal
Outline: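 Cells are dosed for 24 hr across 0.39 to 200 uM with solvent held at 0.5% DMSO. They are then stained with 250 nM MitoTracker Red CMXRos for 30 min, fixed in 3.7% formaldehyde and imaged.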

Measured: AC50

CCN(CC)c1ccccc1
not listed: [19]
inactive: all other assays above

OCC1CO1 (stereo unspecified)
not listed: [14]
inactive: all other assays above

Cc1ccc([N+](=O)[O-])cc1C
not listed: [14] | [15] | [19]
inactive: all other assays above

CCOC(=O)c1ccccc1C(=O)OCC
not listed: [14] | [19]
inactive: all other assays above

c1nc[nH]n1
not listed: [14] | [19]
inactive: all other assays above

c1ccc2c(c1)Nc1ccccc1S2
active: [2] 9.76 µM | [9] 47 µM | [11] 123 µM
not listed: [14] | [19]
inactive: all other assays above

CC(Cl)(Cl)C(=O)O
not listed: [14] | [15]
inactive: all other assays above

CCOc1ccc(C(C)(C)COCc2cccc(Oc3ccccc3)c2)cc1
active: [8] 85.5 µM | [9] 68.3 µM | [12] 66.6 µM
not listed: [14] | [19]
inactive: all other assays above

Nc1ccc2ccccc2c1
active: [8] 88.9 µM | [16] 69.8 µM
not listed: [14] | [19]
inactive: all other assays above

O=P1(N(CCCl)CCCl)NCCCO1 (stereo unspecified)
active: [1] 3.97 µM
not listed: [14] | [19]
inactive: all other assays above

CNC(=O)Oc1ccc(N(C)C)c(C)c1
inactive: [1] | [18]

Nc1ccc([N+](=O)[O-])cc1Cl
inactive: [1] | [18]

Cc1ccc(C(=O)Cl)cc1
inactive: [1] | [18]

O=C(O)C1C(C(=O)O)C2(Cl)C(Cl)=C(Cl)C1(Cl)C2(Cl)Cl (stereo unspecified)
not listed: [11] | [12] | [14] | [16] | [19]
inactive: all other assays above

O=C(O)C(F)(F)C(F)(F)C(=O)O
inactive: [1] | [18]

CC(C)(C)N(NC(=O)c1ccc(Cl)cc1)C(=O)c1ccccc1
inactive: [1] | [18]

c1ccc2c(c1)sc1ccccc12
inactive: [1] | [18]

COP(N)(=S)OC
inactive: [1] | [18]

CC(C)CBr
inactive: [1] | [18]

OCC(F)(F)OC(F)(F)C(F)(F)OC(F)(F)C(F)(F)OC(F)(F)F
inactive: [1] | [18]

OCC(F)(F)OC(F)(F)C(F)(F)OC(F)(F)C(F)(F)OC(F)(F)CO
active: [1] 0.976 µM | [18] 35.5 µM

CCN(CC)C1CCCCC1
inactive: [1] | [18]

C=CC(=O)OCC(F)(F)C(F)F
inactive: [1] | [18]

N#Cc1cc([N+](=O)[O-])ccc1N
inactive: [1] | [18]

FC(F)(F)c1ccc(Cl)cc1
inactive: [1] | [18]

O=S(=O)(c1ccc(O)cc1)c1ccc(O)cc1
inactive: [18]
active: [1] 2.18 µM

c1cc2c3c(cccc3c1)CC2
not listed: [11] | [12] | [14] | [16] | [19]
inactive: all other assays above

O=C(O)C(F)(F)OC(F)(F)C(F)(F)OC(F)(F)C(=O)O
inactive: [1] | [18]

CC(C)Nc1ccc(Nc2ccccc2)cc1
inactive: [1] | [18]

O=c1ssc(Cl)c1Cl
active: [18] 50.9 µM
inactive: [1]

Cn1[nH]nnc1=S
inactive: [1] | [18]

O=S1(=O)OCC2C(CO1)C1(Cl)C(Cl)=C(Cl)C2(Cl)C1(Cl)Cl (stereo unspecified)
active: [1] 0.0213 µM | [18] 171 µM

CCOP(=S)(OCC)SCSc1ccc(Cl)cc1
inactive: [1] | [18]

CC(=O)CCc1ccc2c(c1)OCO2
inactive: [1] | [18]

CC(C)(C)c1ccc(O)cc1
active: [1] 10.5 µM
inactive: [4] | [6] | [7] | [9] | [10] | [11] | [12] | [13] | [15] | [16]

CC1=C(C(=O)Nc2ccccc2)S(=O)(=O)CCO1
active: [1] 0.267 µM
inactive: [18]

C=CC(=O)OCC(CC)(COC(=O)C=C)COC(=O)C=C
inactive: [1] | [18]

O=C(O)CF
inactive: [1] | [18]

CCCCc1ccc(O)cc1
inactive: [18]
active: [1] 10.5 µM

CCCCOCC1CO1 (stereo unspecified)
inactive: [1] | [18]

O=P(OCC(Br)CBr)(OCC(Br)CBr)OCC(Br)CBr (stereo unspecified)
inactive: [1] | [18]

O=C(O)C(F)(F)OC(F)(F)C(F)(F)OC(F)(F)F
inactive: [1] | [18]

CCOP(=S)(OCC)SCn1nnc2ccccc2c1=O
inactive: [1] | [18]

COC(N)=O
inactive: [1] | [18]

Cc1ccc(O)cc1C
not listed: [2] | [3] | [5] | [8] | [14] | [17] | [18] | [19]
inactive: all other assays above

CCCCN(CC)C(=O)SCCC
inactive: [1] | [18]

Oc1ccccc1Br
inactive: [1] | [18]

O=c1[nH]c2ccccc2c(=O)o1
inactive: [1] | [18]

O=S(=O)(F)C(F)(F)C(F)(F)C(F)(F)C(F)(F)C(F)(F)C(F)(F)C(F)(F)C(F)(F)F
inactive: [1] | [18]
